{"source": "PubChem BioAssay AID1839", "about": "(Johns Hopkins Ion Channel Center, 2009)", "note": "Out of some 2,400 compounds screened, about 220 (9.2%) were called active. The full list was thinned out, with actives kept by preference. Unmarked numbers belong to inactive results.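 How the source made its calls: active means signal change above the mean of dofetilide-free buffer controls plus 3 SD, so a positive margin; inactive means the rest.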"}
{"assay": "nonspecific flux effects in parental CHO-K1, confirmation, counter-screen for hERG block protection project, cell-based, CHO-K1 parental line, FluxOR thallium flux (AID 1839);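 further: compounds applied alone with no dofetilide to cells lacking hERG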", "details": "CHO-K1 parental cells, FluxOR thallium flux fluorescence; at 10 µM"}
{"molecule": "O=C(CCc1ccccc1)NC(=S)Nc1cc(C(F)(F)F)ccc1N1CCOCC1", "signal change vs control minus 3*SD hit threshold (margin above threshold, higher = more increase)": "-29.5%"}
{"molecule": "CCOc1ccc(N)c(SSc2cc(OCC)ccc2N)c1", "signal change vs control minus 3*SD hit threshold (margin above threshold, higher = more increase)": "-32.6%"}
{"molecule": "COc1ccc(N(C(=O)c2ccco2)S(=O)(=O)c2cccs2)cc1", "signal change vs control minus 3*SD hit threshold (margin above threshold, higher = more increase)": "-26.1%"}
{"molecule": "CCC(=O)NC(=S)NNC(=O)c1ccccc1[N+](=O)[O-]", "signal change vs control minus 3*SD hit threshold (margin above threshold, higher = more increase)": "-28%"}
{"molecule": "CCOc1ccc2nc(N3C(=O)/C(=C/c4ccc(Cl)cc4)NC3=S)sc2c1", "signal change vs control minus 3*SD hit threshold (margin above threshold, higher = more increase)": "-25%"}
{"molecule": "C=CCNc1sc(C(=O)C(C)(C)C)c(N)c1C#N", "signal change vs control minus 3*SD hit threshold (margin above threshold, higher = more increase)": "-32.1%"}
{"molecule": "CC(C)(C)NC(=O)C(=O)NNC(=O)c1cccc(Br)c1", "signal change vs control minus 3*SD hit threshold (margin above threshold, higher = more increase)": "-6.8%"}
{"molecule": "S=c1[nH]c2ccc(Cl)cc2s1", "signal change vs control minus 3*SD hit threshold (margin above threshold, higher = more increase)": "36.9% (active)"}
{"molecule": "CCCN(CC1CC1)C(=S)Nc1ccccc1F", "signal change vs control minus 3*SD hit threshold (margin above threshold, higher = more increase)": "-25.8%"}
{"molecule": "CC(C)CC(=O)Nc1ccc2c3c(cccc13)CC2", "signal change vs control minus 3*SD hit threshold (margin above threshold, higher = more increase)": "-19.8%"}
{"molecule": "Cc1cc(=O)[nH]c(SCC(=O)NC2CCCCC2)n1", "signal change vs control minus 3*SD hit threshold (margin above threshold, higher = more increase)": "-27%"}
{"molecule": "CC(=O)c1c(N2CCN(Cc3ccccc3)CC2)[nH]c(-c2ccccc2)nc1=S", "signal change vs control minus 3*SD hit threshold (margin above threshold, higher = more increase)": "-16.4%"}
{"molecule": "CCc1nnc(NC(=O)C2CCCCN2S(=O)(=O)c2ccccc2)s1", "note": "(centres undefined)", "signal change vs control minus 3*SD hit threshold (margin above threshold, higher = more increase)": "-23%"}
{"molecule": "O=C(C1CC(=O)N(c2ccc3c(c2)OCCO3)C1)N1CCCC(C(F)(F)F)C1", "note": "(centres undefined)", "signal change vs control minus 3*SD hit threshold (margin above threshold, higher = more increase)": "-31.3%"}
{"molecule": "NC(=O)c1nn2c(C(F)(F)F)cc(-c3ccccc3)nc2c1Br", "signal change vs control minus 3*SD hit threshold (margin above threshold, higher = more increase)": "-26%"}
{"molecule": "Oc1c(Cl)cc(Cl)cc1/C=N/c1ncn[nH]1", "signal change vs control minus 3*SD hit threshold (margin above threshold, higher = more increase)": "-9.1%"}
{"molecule": "COc1ccc2nc(-n3c(O)c(C4=c5ccccc5=NC4=O)[nH]c3=S)sc2c1", "signal change vs control minus 3*SD hit threshold (margin above threshold, higher = more increase)": "-25.1%"}
{"molecule": "CC(=O)CSc1ncnc2sc3c(c12)CCC(C)C3", "note": "(centres undefined)", "signal change vs control minus 3*SD hit threshold (margin above threshold, higher = more increase)": "49% (active)"}
{"molecule": "O=C(NNC(=O)c1ccc(Cl)cc1Cl)c1cnccn1", "signal change vs control minus 3*SD hit threshold (margin above threshold, higher = more increase)": "-29%"}
{"molecule": "C=CCSc1nc2sc3c(c2c(=O)n1CC)CCc1ccccc1-3", "signal change vs control minus 3*SD hit threshold (margin above threshold, higher = more increase)": "-22.2%"}
{"molecule": "Cc1nn(C(=O)CNC(=O)c2ccccc2)c(C)c1C", "signal change vs control minus 3*SD hit threshold (margin above threshold, higher = more increase)": "-23.2%"}
{"molecule": "Cc1cc(=S)[nH]c2c(C)cccc12", "signal change vs control minus 3*SD hit threshold (margin above threshold, higher = more increase)": "-20%"}
{"molecule": "CCOC(=O)C1=NN(C(=O)c2cccc(Br)c2)C(O)(C(C)(C)C)C1", "note": "(centres undefined)", "signal change vs control minus 3*SD hit threshold (margin above threshold, higher = more increase)": "49.8% (active)"}
{"molecule": "Cc1csc2ncc(C(=O)N3c4ccccc4CC3C)c(=O)n12", "note": "(centres undefined)", "signal change vs control minus 3*SD hit threshold (margin above threshold, higher = more increase)": "-16.4%"}
{"molecule": "COc1ccc(OCC(=O)Nc2c3c(nn2-c2ccc(OC)cc2)CS(=O)(=O)C3)cc1", "signal change vs control minus 3*SD hit threshold (margin above threshold, higher = more increase)": "-14.9%"}
{"molecule": "Cc1ccc(C(C)NC(=S)NC2CCCCC2)cc1C", "note": "(centres undefined)", "signal change vs control minus 3*SD hit threshold (margin above threshold, higher = more increase)": "1% (active)"}
{"molecule": "COc1ccc(NC(=S)NC(=O)c2csnn2)cc1", "signal change vs control minus 3*SD hit threshold (margin above threshold, higher = more increase)": "9.6% (active)"}
{"molecule": "COC(=O)c1sc(NC(=S)NC(=O)c2ccccc2C)nc1C", "signal change vs control minus 3*SD hit threshold (margin above threshold, higher = more increase)": "-2.6%"}
{"molecule": "Cc1ccc(/C(O)=C2\\C(=O)C(=O)N(Cc3cccnc3)C2c2ccccc2[N+](=O)[O-])cc1", "note": "(centres undefined)", "signal change vs control minus 3*SD hit threshold (margin above threshold, higher = more increase)": "-21.1%"}
{"molecule": "Cc1cc2[nH]c(=O)c(=O)[nH]c2cc1S(=O)(=O)N1CCN(c2cccc(C)c2C)CC1", "signal change vs control minus 3*SD hit threshold (margin above threshold, higher = more increase)": "-25%"}
{"molecule": "O=C(COC(=O)c1cc(Br)ccc1O)Nc1cccnc1Cl", "signal change vs control minus 3*SD hit threshold (margin above threshold, higher = more increase)": "-24.7%"}
{"molecule": "COc1ccc(C(=O)Nc2ccccc2C(=O)O)cc1Cl", "signal change vs control minus 3*SD hit threshold (margin above threshold, higher = more increase)": "-30.4%"}
{"molecule": "O=C(NC(=S)N1CCc2ccccc21)c1ccc(Br)o1", "signal change vs control minus 3*SD hit threshold (margin above threshold, higher = more increase)": "-18.4%"}
{"molecule": "O=[N+]([O-])c1ccc(Nc2ccc(Cl)cc2)nc1", "signal change vs control minus 3*SD hit threshold (margin above threshold, higher = more increase)": "-22%"}
{"molecule": "O=C(NC(=S)N(CCCCO)C1CCCCC1)c1sc2ccccc2c1Cl", "signal change vs control minus 3*SD hit threshold (margin above threshold, higher = more increase)": "-27.6%"}
{"molecule": "Cc1ccc(-c2nc3ccccc3c(=O)n2O)cc1", "signal change vs control minus 3*SD hit threshold (margin above threshold, higher = more increase)": "-12.7%"}
{"molecule": "CC(C)(C)C(=O)NC(=S)N1CCOCC1", "signal change vs control minus 3*SD hit threshold (margin above threshold, higher = more increase)": "-15.9%"}
{"molecule": "COc1ccc(C(CC(=O)O)NC(=O)C(c2ccccc2)c2ccccc2)cc1", "note": "(centres undefined)", "signal change vs control minus 3*SD hit threshold (margin above threshold, higher = more increase)": "-32.8%"}
{"molecule": "COc1ccc(NC(=O)CSCC(=O)Oc2c(OC)cccc2OC)cc1", "signal change vs control minus 3*SD hit threshold (margin above threshold, higher = more increase)": "-30.4%"}
{"molecule": "Cc1ccc(C(=O)NC(=S)N(C)C2CCCCC2)cc1", "signal change vs control minus 3*SD hit threshold (margin above threshold, higher = more increase)": "-21.2%"}
{"molecule": "O=Cc1cc(-c2ccccc2)[nH]c1-c1ccccc1", "signal change vs control minus 3*SD hit threshold (margin above threshold, higher = more increase)": "-28.6%"}
{"molecule": "COc1ccc(S(=O)(=O)Nc2ccc(O)c3ccccc23)cc1", "signal change vs control minus 3*SD hit threshold (margin above threshold, higher = more increase)": "-41.6%"}
{"molecule": "CCOc1ccc(NC(=O)CSc2nc3nc(C)cc(C)n3n2)cc1", "signal change vs control minus 3*SD hit threshold (margin above threshold, higher = more increase)": "-31.5%"}
{"molecule": "COc1ccc(Cc2c(O)nc(SCC(C)C)[nH]c2=O)cc1", "signal change vs control minus 3*SD hit threshold (margin above threshold, higher = more increase)": "-32.4%"}
{"molecule": "O=C1C2CC=CCC2C(=O)N1c1ccc(Cc2ccncc2)cc1", "note": "(centres undefined)", "signal change vs control minus 3*SD hit threshold (margin above threshold, higher = more increase)": "-16%"}
{"molecule": "Cc1ccc(NC(=S)NC(=O)c2ccc(-c3ccccc3)cc2)cc1", "signal change vs control minus 3*SD hit threshold (margin above threshold, higher = more increase)": "-23.5%"}
{"molecule": "C/C(Cl)=C\\Cn1c(O)c(N=NC(N)=S)c2cc(Br)ccc21", "signal change vs control minus 3*SD hit threshold (margin above threshold, higher = more increase)": "-15.7%"}
{"molecule": "Cc1ccc(NC(=S)N2CCN(c3ccccc3F)CC2)c(C)c1", "signal change vs control minus 3*SD hit threshold (margin above threshold, higher = more increase)": "-24.2%"}
{"molecule": "CC(C)(C)NC(=O)C(=O)NNC(=O)c1ccc(C(C)(C)C)cc1", "signal change vs control minus 3*SD hit threshold (margin above threshold, higher = more increase)": "1.9% (active)"}
{"molecule": "Cc1ccccc1Cn1nc(C)c(NC(=O)c2ccccc2)c1C", "signal change vs control minus 3*SD hit threshold (margin above threshold, higher = more increase)": "11.5% (active)"}
{"molecule": "CCSc1nc2c(sc3ccccc32)c(=O)n1C(C)C", "signal change vs control minus 3*SD hit threshold (margin above threshold, higher = more increase)": "-0.8%"}
{"molecule": "CCOc1ccc(C(=O)NC(=S)N(Cc2ccccc2)Cc2ccccc2)cc1", "signal change vs control minus 3*SD hit threshold (margin above threshold, higher = more increase)": "-15.4%"}
{"molecule": "CCCOC(=S)NC(=O)c1sc2ccccc2c1Cl", "signal change vs control minus 3*SD hit threshold (margin above threshold, higher = more increase)": "-4%"}
{"molecule": "Cc1ccc(/C=C/C(=O)C2C(=O)c3ccccc3C2=O)cc1", "signal change vs control minus 3*SD hit threshold (margin above threshold, higher = more increase)": "8.4% (active)"}
{"molecule": "NC(=O)[C@@H]1CCCN1Cc1nc(Cc2ccccc2Cl)no1", "signal change vs control minus 3*SD hit threshold (margin above threshold, higher = more increase)": "-33.1%"}
{"molecule": "Cc1cccc(C(=O)NC(=S)N(C)C2CCCCC2)c1", "signal change vs control minus 3*SD hit threshold (margin above threshold, higher = more increase)": "-9.9%"}
{"molecule": "O=C(Nc1ncc(Br)s1)C(Cc1ccccc1)n1cccc1", "note": "(centres undefined)", "signal change vs control minus 3*SD hit threshold (margin above threshold, higher = more increase)": "6.9% (active)"}
{"molecule": "COc1cccc(CCNS(=O)(=O)CCNC(=O)c2cccc(OC)c2)c1", "signal change vs control minus 3*SD hit threshold (margin above threshold, higher = more increase)": "-25.6%"}
{"molecule": "O=C(Cn1cncn1)c1ccccc1Br", "signal change vs control minus 3*SD hit threshold (margin above threshold, higher = more increase)": "-37.9%"}
{"molecule": "CCCc1cc(C(=O)NNC(=S)Nc2cccc(C)c2)cs1", "signal change vs control minus 3*SD hit threshold (margin above threshold, higher = more increase)": "-32.4%"}
{"molecule": "COc1cc(/C=N/n2cnc3scc(-c4cccs4)c3c2=O)cc(OC)c1OC", "signal change vs control minus 3*SD hit threshold (margin above threshold, higher = more increase)": "-32%"}
{"molecule": "CCCCCOc1ccc(C2C(C(C)=O)=C(C)Nc3ncnn32)cc1OC", "note": "(centres undefined)", "signal change vs control minus 3*SD hit threshold (margin above threshold, higher = more increase)": "-35.5%"}
{"molecule": "CCCSc1cc(NCCOC(C)=O)c([N+](=O)[O-])c2nonc12", "signal change vs control minus 3*SD hit threshold (margin above threshold, higher = more increase)": "-28.6%"}
{"molecule": "CCCN1C(=O)/C(=C/c2ccc(C)s2)NC1=S", "signal change vs control minus 3*SD hit threshold (margin above threshold, higher = more increase)": "33.6% (active)"}
